PubChem BioAssay AID1159580 (chemical genetic matrix, 2015)
Where “and” joins values, the source holds several entries; their conditions need not be identical. Equal values may be shown once. Screen size: about 5,500 compounds; about 2,000 (36%) were called active. About 18% were inconclusive and are not listed. Cut-off read from the data, not from the text of the source: active = normalized growth mostly below about 0.91 (no sharp cut-off); inconclusive = no clear call, values can overlap the other calls; inactive = mostly above about 0.92. The list shows a part of the results.

Assay: chemical genetic growth profiling, strain panel (AID 1159580);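 note: tested at 20 µM; growth read once vehicle control cultures reached saturation at 30 °C; 1 = growth at the plate median or of vehicle wells; lower values mean less growth of the strain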
Conditions: S. cerevisiae deletion strains, growth OD

Measured: normalized growth

CCCNC(C)C(=O)Nc1ccccc1C (stereo not given)
inactive: locus YAL013W, strain DEP1, hits give low values 1.01 | locus YAL021C, strain ccr4, hits give low values 1.01 | locus YAL026C, strain drs2, hits give low values 1.01 | locus YAL030W, strain snc1, hits give low values 0.995 | locus YAL040C, strain CLN3, hits give low values 1.07 | locus YBL061C, strain skt5, hits give low values 1.01 | locus YBR009C, strain hhf1, hits give low values 1.01 | locus YBR021W, strain FUR4, hits give low values 1.01 | locus YBR023C, strain chs3, hits give low values 1 | locus YBR171W, strain sec66, hits give low values 1.01 | locus YBR229C, strain ROT2, hits give low values 1.01 | locus YBR231C, strain swc5, hits give low values 1.01 | locus YBR279W, strain paf1, hits give low values 1.01 | locus YCL011C, strain gbp2, hits give low values 0.999 | locus YCL016C, strain dcc1, hits give low values 1.01 | locus YCL029C, strain bik1, hits give low values 1 | locus YCL061C, strain MRC1 (second series), hits give low values 1.01 | locus YCL061C, strain MRC1, hits give low values 0.997 | locus YCL069W, strain vba3, hits give low values 1.01 | locus YCR088W, strain abp1, hits give low values 1.01 | locus YDL005C, strain med2, hits give low values 1 | locus YDL035C, strain GPR1, hits give low values 1.01 | locus YDL040C, strain nat1, hits give low values 1.01 | locus YDL074C, strain BRE1, hits give low values 1.02 | locus YDL101C, strain DUN1, hits give low values 1.02 | locus YDL134C, strain PPH21, hits give low values 1.01 | locus YDL185W, strain tfp1, hits give low values 0.997 | locus YDL192W, strain arf1, hits give low values 0.996 | locus YDR001C, strain nth1, hits give low values 1 | locus YDR069C, strain doa4, hits give low values 1.02 | locus YDR101C, strain arx1, hits give low values 1 | locus YDR137W, strain rgp1, hits give low values 1.03 | locus YDR150W, strain NUM1, hits give low values 1.01 | locus YDR159W, strain sac3, hits give low values 1 | locus YDR162C, strain NBP2, hits give low values 1.01 | locus YDR195W, strain ref2 1.01 | locus YDR297W, strain sur2, hits give low values 1 | locus YDR318W, strain mcm21, hits give low values 0.998 | locus YDR334W, strain swr1, hits give low values 0.998 | locus YDR335W, strain msn5, hits give low values 1.01 | locus YDR363W, strain ESC2, hits give low values 1.05 | locus YDR388W, hits give low values 0.99 | locus YDR392W, strain spt3, hits give low values 1.01 | locus YDR502C, strain sam2, hits give low values 0.991 | locus YEL003W, strain gim4, hits give low values 0.998 | locus YEL037C, strain rad23, hits give low values 0.994 | locus YEL061C, strain CIN8 (second series), hits give low values 1.01 | locus YEL061C, strain CIN8, hits give low values 1.01 | locus YER002W, strain NOP16, hits give low values 0.995 | locus YER015W, strain faa2, hits give low values 0.984 | locus YER016W, strain bim1, hits give low values 0.999 | locus YER110C, hits give low values 0.991 | locus YER111C, strain swi4, hits give low values 1 | locus YER155C, strain BEM2 (second series), hits give low values 1.01 | locus YER155C, strain BEM2, hits give low values 1.01 | locus YER167W, strain BCK2, hits give low values 1 | locus YFR010W, strain ubp6, hits give low values 0.992 | locus YGL078C, strain dbp3, hits give low values 0.987 | locus YGL086W, strain mad1, hits give low values 0.993 | locus YGL167C, strain pmr1, hits give low values 1.01 | locus YGL173C, strain kem1, hits give low values 1 | locus YGL227W, strain vid30, hits give low values 1 | locus YGL240W, strain doc1, hits give low values 1.01 | locus YGL248W, strain PDE1, hits give low values 1.02 | locus YGL253W, strain hxk2, hits give low values 1.01 | locus YGR078C, strain PAC10, hits give low values 1 | locus YGR135W, strain pre9, hits give low values 0.957 | locus YGR229C, strain SMI1, hits give low values 0.99 and 1.01 | locus YGR252W, strain gcn5, hits give low values 0.911 | locus YHR013C, strain ard1, hits give low values 1.01 | locus YHR027C, strain rpn1, hits give low values 1.01 | locus YHR030C, strain SLT2, hits give low values 1.01 and 1.04 | locus YHR079C, strain IRE1 (second series), hits give low values 1.01 | locus YHR079C, strain IRE1, hits give low values 1.06 | locus YHR094C, strain hxt1, hits give low values 0.982 | locus YHR129C, strain ARP1, hits give low values 1.01 | locus YHR142W, strain chs7, hits give low values 1 | locus YHR200W, strain rpn10, hits give low values 0.999 | locus YIL066C, strain RNR3, hits give low values 1.02 | locus YIL073C, strain SPO22, hits give low values 0.989 | locus YIL125W, strain kgd1, hits give low values 0.981 | locus YIR030C, strain dcg1, hits give low values 0.994 | locus YJL092W, strain hpr5, hits give low values 1 | locus YJL095W, strain BCK1 (second series), hits give low values 1.01 | locus YJL095W, strain BCK1, hits give low values 1.02 and 1.05 | locus YJL115W, strain asf1, hits give low values 1.01 | locus YJL129C, strain trk1, hits give low values 1.01 | locus YJL134W, strain LCB3, hits give low values 1.01 | locus YJL154C, strain vps35, hits give low values 1 | locus YJL164C, strain tpk1, hits give low values 0.958 | locus YJL166W, strain qcr8, hits give low values 0.999 | locus YJL168C, strain set2, hits give low values 0.991 | locus YJL187C, strain SWE1 (second series), hits give low values 1.02 | locus YJL187C, strain SWE1, hits give low values 0.999 | locus YJR043C, strain POL32, hits give low values 1
